The record followed here is PubChem BioAssay (NCI).

Among the test systems are DU-145 prostate; K-562 leukemia; MALME-3M melanoma; MDA-MB-231 breast; RXF 393 renal; SF-268 CNS; SF-295 CNS; SF-539 CNS; UACC-257 melanoma; M14 melanoma; HCT-15 colon; HT29 colon; SNB-75 CNS; SNB-19 CNS; U251 CNS; PC-3 prostate; SK-MEL-5 melanoma; UACC-62 melanoma; LOX IMVI melanoma; SK-MEL-28 melanoma.
Assay in all cases: NCI-60 one-dose screen, 48 h (100 = growth as untreated, 0 = no growth, -100 = all killed)
What all share (details): 10 µM unless noted

The structures appear in SMILES notation. This is part of a sample that, as a whole, favours compounds with a hit. Of some 83,000 tested, about 20% had one in any assay.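 96-well plates, one dose, 48 hours. Percent growth reported; active if below 10.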 Unmarked numbers belong to inactive results. The source made the active and inactive calls.

Consider `COc1ccc(-c2nc(/C=C3\C(=O)N(C)c4ccccc43)c3ccccn23)cc1`, for which the growth with DU-145 prostate was 93%; with K-562 leukemia, 95.9%; in the assay with MALME-3M melanoma, 72.5%; in the assay with MDA-MB-231 breast, 85.2%; in the assay with RXF 393 renal it was 67.4%; in the assay on SF-268 CNS it was 66%. The growth in the assay with SF-295 CNS was 83.2%; in the assay with SF-539 CNS, 72.7%; with UACC-257 melanoma, 86%; with M14 melanoma, 99.1%; in the assay with HCT-15 colon it was 90%; in the assay on HT29 colon, 96.8%. Also, the growth in the assay with SNB-75 CNS is 51.1%; in the assay with SNB-19 CNS, 78.7%; in the assay on U251 CNS, 75.1%; with PC-3 prostate, 86.9%; in the assay on SK-MEL-5 melanoma, 65.5%; in the assay with UACC-62 melanoma it was 68.5%. In addition, the growth with LOX IMVI melanoma is 65.2%; in the assay on SK-MEL-28 melanoma, 99.6%.
On to `CC(=C(c1ccc(OCCN2CCCCC2)cc1)c1ccc(OCCN2CCCCC2)cc1)c1ccc(Cl)cc1`, for which the growth in the assay with DU-145 prostate is -92.8% (active); in the assay with K-562 leukemia, -65.7% (active); in the assay with MALME-3M melanoma it was -84.3% (active); in the assay with MDA-MB-231 breast, -85.1% (active); with RXF 393 renal, -78.8% (active); in the assay with SF-268 CNS it was -77.2% (active). Moreover, the growth was -92.1% (active) in the assay on SF-295 CNS; -94.9% (active) in the assay with SF-539 CNS; -82.1% (active) in the assay on UACC-257 melanoma; -81.9% (active) in the assay with M14 melanoma; -88.3% (active) in the assay with HCT-15 colon; -86.3% (active) in the assay with HT29 colon. Moreover, the growth is -97.3% (active) in the assay on SNB-75 CNS; -91.2% (active) with SNB-19 CNS; -90.7% (active) in the assay on U251 CNS; -82.4% (active) with PC-3 prostate; -96.9% (active) in the assay with SK-MEL-5 melanoma; -76.9% (active) in the assay with UACC-62 melanoma. Also, the figures for the growth in the assay on LOX IMVI melanoma and with SK-MEL-28 melanoma were -94.5% (active) and -96.1% (active), respectively.
As to `COc1cc(OC)cc(-c2ccc(-c3ccc(C(=N)N)o3)o2)c1`, the growth in the assay with DU-145 prostate was 60.2%; in the assay with K-562 leukemia it was 4.64% (active); in the assay with MALME-3M melanoma it was 71.3%; in the assay on MDA-MB-231 breast it was 0.981% (active); in the assay on RXF 393 renal it was 58.2%; in the assay on SF-268 CNS it was 62.6%. Further, the growth with SF-295 CNS was 86.3%; in the assay on SF-539 CNS, 73.1%; in the assay on UACC-257 melanoma, 45.4%; in the assay with M14 melanoma, 25.1%; with HCT-15 colon, -6.9% (active); in the assay with HT29 colon it was 8.19% (active). Moreover, the growth with SNB-75 CNS was 87.6%; with SNB-19 CNS, 51.3%; in the assay with U251 CNS, 8.25% (active); in the assay with PC-3 prostate, 71.2%; in the assay on SK-MEL-5 melanoma, 76%; in the assay on UACC-62 melanoma, -3.63% (active). Besides, the growth in the assay on LOX IMVI melanoma was -64.1% (active); with SK-MEL-28 melanoma, 87.8%.
Consider `CNC(=O)c1ccccc1Nc1nc(Nc2cc(OC)c(OC)c(OC)c2)ncc1Br`, for which the growth with DU-145 prostate is 9.08% (active); in the assay with K-562 leukemia, 8.02% (active); in the assay with MALME-3M melanoma, -39.5% (active); with MDA-MB-231 breast, -3.87% (active); in the assay with RXF 393 renal, -64.8% (active); in the assay on SF-268 CNS, -32.7% (active). Also, the growth in the assay on SF-295 CNS is -6.65% (active); with SF-539 CNS, -79.2% (active); in the assay with UACC-257 melanoma it was -30.9% (active); in the assay with M14 melanoma it was -52.9% (active); in the assay on HCT-15 colon, 3.34% (active); in the assay with HT29 colon it was -0.259% (active). The growth in the assay on SNB-75 CNS was -55% (active); in the assay with SNB-19 CNS, 6.35% (active); in the assay on U251 CNS, -9.93% (active); in the assay with PC-3 prostate, 61.4%; with SK-MEL-5 melanoma, -22.3% (active); with UACC-62 melanoma it was -69.6% (active). In addition, the values for the growth with LOX IMVI melanoma and in the assay with SK-MEL-28 melanoma were -60.3% (active) and -13.6% (active), respectively.
Turning to `Cc1nn(-c2cc(NC3CCC(O)CC3)c3c(=O)[nH]c(CCC(F)(F)F)cc3c2)c2c1C(=O)CC(C)(C)C2` (centres undefined), the growth with DU-145 prostate is 27%; with K-562 leukemia, 18.5%; with MALME-3M melanoma, 60%; with MDA-MB-231 breast it was 42%; in the assay on RXF 393 renal, 39.1%; in the assay on SF-268 CNS, 72%. In addition, the growth in the assay with SF-295 CNS is 48.5%; with SF-539 CNS it was 58%; in the assay on UACC-257 melanoma, 62.7%; in the assay with M14 melanoma, 32.3%; in the assay with HCT-15 colon, 31.1%; in the assay with HT29 colon, 13.9%. Further, the growth with SNB-75 CNS was 56.8%; in the assay on SNB-19 CNS it was 63.1%; with U251 CNS, 56.5%; in the assay on PC-3 prostate, 55.4%; in the assay on SK-MEL-5 melanoma, 51.7%; in the assay with UACC-62 melanoma, 45%. The growth is 30.2% in the assay with LOX IMVI melanoma and 53.8% with SK-MEL-28 melanoma.
`COc1cc(/C=N/Nc2ccc(Br)cc2)cc(OC)c1OC`: the growth in the assay on DU-145 prostate is 63.1%; with K-562 leukemia, 9.82% (active); in the assay with MALME-3M melanoma it was 55.5%; with MDA-MB-231 breast, 47.5%; in the assay on RXF 393 renal, 102%; in the assay on SF-268 CNS, 52.5%. In addition, the growth is 60.9% in the assay with SF-295 CNS; 63.5% with SF-539 CNS; 84.6% in the assay with UACC-257 melanoma; 18.4% in the assay with M14 melanoma; 18.9% in the assay with HCT-15 colon; 29.2% in the assay on HT29 colon. The growth in the assay with SNB-75 CNS was 87.5%; in the assay with SNB-19 CNS it was 91.6%; in the assay with U251 CNS, 65.5%; in the assay on PC-3 prostate it was 60.9%; in the assay on SK-MEL-5 melanoma, 85%; in the assay on UACC-62 melanoma, 36.8%. Moreover, in the assay with SK-MEL-28 melanoma, the growth was 82.1%.
In the case of `CCOC(=O)c1c(C)nc2ccccc2c1/C=C/c1ccccc1`, the growth in the assay with DU-145 prostate is 91.9%; in the assay on K-562 leukemia, 44.4%; with MALME-3M melanoma it was 111%; in the assay with MDA-MB-231 breast, 81.9%; with RXF 393 renal it was 113%; with SF-268 CNS, 85.4%. In addition, the growth is 66.4% in the assay on SF-295 CNS; 89% with SF-539 CNS; 76.6% in the assay with UACC-257 melanoma; 82.8% in the assay with M14 melanoma; 64.3% in the assay on HCT-15 colon; 82.6% in the assay with HT29 colon. Besides, the growth with SNB-75 CNS was 80.1%; in the assay with SNB-19 CNS it was 77.3%; in the assay on U251 CNS, 79.7%; in the assay on PC-3 prostate it was 69.9%; in the assay with SK-MEL-5 melanoma, -0.202% (active); in the assay on UACC-62 melanoma, 52.2%. Besides, the growth is 71.8% with LOX IMVI melanoma and 102% in the assay with SK-MEL-28 melanoma.
